Inconclusive results are not listed. A structure can be active in one record and inactive in another. Activity calls are given as the source filed them. Unless noted, the call rests on the fitted dose curve; in most records, active means well fitted curve in the direction sought with a large enough effect; inconclusive means small, poorly fitted or top-dose-only effect, or another doubt; inactive means no such curve, though single readings can be large; an effect the other way counts as inactive or inconclusive.

Experiment [1] can be described thus: Primary qHTS for inhibitors of La Crosse Virus (LACV) - induced cell death in SH-SY5Y cells (AID 1508616).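 Further: top concentration of the series differs between compounds; higher means more rescue of cells from virus-induced death.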 In short, it runs like this:
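SH-SY5Y cells (6000/well) plated 24 h, then given compounds by pin transfer and LACV at 0.01 MOI for 6 days at 37C. Viability measured by ATPLite luminescence, normalized to infected DMSO and uninfected DMSO.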
Background: In qHTS, concentration-response curves come from the screen itself.

The target of experiment [2] is Calcium and integrin-binding protein 1 (Homo sapiens) (UniProt Q99828). The experiment is described as follows: Primary qHTS for Identification of Calcium Integrin Binding Protein 1 (CIB1) Competitor (AID 1508620).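 Further: GST tagged CIB1 binding a fluorescein labelled alphaIIb integrin peptide tracer; top concentration of the series differs between compounds.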 In short, it runs like this: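 Fluorescence polarization competition: CIB1-GST (1 uM final) preincubated with compound 15 min at room temperature, then FITC-labeled alphaIIb peptide (100 nM final) added for another 15 min. Polarization read at Ex 480/Em 540.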

Experiment [3] in a line: Primary qHTS for small molecule stabilizers of the endoplasmic reticulum resident proteome: Secreted ER Calcium Modulated Protein (SERCaMP) assay (AID 1508630). In short, it runs like this: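 GLuc-SERCaMP-expressing SH-SY5Y cells, pretreated 16 h with compound, are challenged with thapsigargin to empty ER calcium stores; after 4 h, coelenterazine is added directly to the medium and luminescence is imaged.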

For experiment [4], the target named is Cytochrome P450 2D6 (Homo sapiens) (UniProt P10635). The experiment is described as follows: Cytochrome P450 family 2 subfamily D member 6 (CYP2D6) small molecule antagonists: luciferase biochemical (cell-free) qHTS assay (AID 1645840; active means well fitted curve in the direction sought with a large enough effect in the repeat runs; an effect the other way counts as inactive or inconclusive; further: nearly all actives have a fitted effect of over 55% in size; further: potency means the concentration at half of the fitted maximal effect). In short, it runs like this: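 P450-Glo luminescent screen: recombinant CYP2D6 enzyme–proluciferin substrate mix preincubated with compound 10 min at room temperature, then NADPH regeneration added for 1 h at room temperature. Detection reagent added for 20 min; luciferin light read as relative luminescence units.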

Experiment [5] addresses Cytochrome P450 2C9 (Homo sapiens) (UniProt P11712). Description: Cytochrome P450 family 2 subfamily C member 9 (CYP2C9) small molecule antagonists: luciferase biochemical (cell-free) qHTS assay (AID 1645842; active means well fitted curve in the direction sought with a large enough effect in the repeat runs; an effect the other way counts as inactive or inconclusive; further: nearly all actives have a fitted effect of over 55% in size; further: potency means the concentration at half of the fitted maximal effect). In short, it runs like this: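 Luminescence, after 20 min with luciferin detection reagent, reflected CYP2C9 turnover during a 1 h NADPH-driven reaction at 37C. Enzyme-substrate mix contained 0.4% bovine serum albumin and was preincubated with compound 10 min at room temperature.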

Experiment [6] is described as follows: Primary qHTS for inhibitors of nuclear receptor binding SET domain protein 2 (NSD2) in an isogenic RCH-ACV NSD2 p.E1099K mutant (9B) (AID 1645876). Further: nearly all actives have a fitted effect of over 70% in size. Further: potency means the concentration at half of the fitted maximal effect.
Experiment [7] can be described thus: Primary qHTS for inhibitors of nuclear receptor binding SET domain protein 2 (NSD2) in an RCH-ACV wild type WT cells (2C) (AID 1645877). Further: nearly all actives have a fitted effect of over 70% in size. Further: potency means the concentration at half of the fitted maximal effect.
The nature of experiment [8]: A High-Content qHTS Against Drug Library for the Identification of Small Molecules that Inhibit DYT1 Early Onset Primary Dystonia-Associated Cell Pathology (AID 1645839; calls by dose curve; further: series mostly up to about 46 µM). In short, it runs like this:
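Readout: %pathology, the punctate EGFP-TorsinA distribution from imaging, as the primary channel and cell count as the toxicity counterscreen. HEK293 Flp-In cells expressing delE TorsinA were induced with tetracycline and treated with compound for 48 h.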

Experiment [9] addresses Rap guanine nucleotide exchange factor 3 (Homo sapiens) (UniProt O95398). Description: Confirmatory qHTS for agonist of cAMP-regulated guanine nucleotide exchange factor 3 (EPAC1) (AID 1645881).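 Further: EPAC1 catalysed release of BODIPY-GDP from Rap1B seen as fluorescence loss; nearly all actives have a fitted effect of over 75% in size.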
In experiment [10] the target is Rap guanine nucleotide exchange factor 4 (Homo sapiens) (UniProt Q8WZA2). The experiment is described as follows: Confirmatory qHTS for agonist of cAMP-regulated guanine nucleotide exchange factor 4 (EPAC2) (AID 1645884).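 Further: nucleotide exchange releases bodipy-GDP from Rap1 and this lowers its fluorescence; nearly all actives have a fitted effect of over 65% in size.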
The target is the same in experiment [11]. The experiment is described as follows: Confirmatory qHTS for antagonist of cAMP-regulated guanine nucleotide exchange factor 4 (EPAC2) (AID 1645885). Further: nearly all actives have a fitted effect of over 25% in size. Further: potency means the concentration at half of the fitted maximal effect.
For experiment [12], the target named is Rap guanine nucleotide exchange factor 3 (Homo sapiens) (UniProt O95398). The experiment is described as follows: Counterscreen qHTS for antagonist of cAMP-regulated guanine nucleotide exchange factor 3 (EPAC1) (AID 1645888).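 Further: fluorescence loss as bound BODIPY-GDP is released from Rap1B.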 In short, it runs like this:
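Measured: fluorescence of BODIPY-GDP bound to Rap1B, which falls as exchange proceeds. Conditions include 50 uM competing GDP, 5 and 30 min reads, and a later cAMP challenge for antagonist detection.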
In general terms: Counterscreens check selectivity or assay interference.

In experiment [13] the target is Cytochrome P450 3A4 (Homo sapiens) (UniProt P08684). The experiment is described as follows: Cytochrome P450 family 3 subfamily A member 4 (CYP3A4) small molecule antagonists: luciferase qHTS assay (AID 1645841; active means well fitted curve in the direction sought with a large enough effect in the repeat runs; an effect the other way counts as inactive or inconclusive; further: nearly all actives have a fitted effect of over 45% in size). In short, it runs like this:
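P450-Glo CYP3A4 enzyme with proluciferin substrate was preincubated with DMSO-dissolved compounds for 10 min at room temperature. NADPH regeneration solution started a 1 h reaction. Detection reagent stopped it, and luminescence was read after 20 min.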

Cytochrome P450 2D6 (Homo sapiens), sequence (P10635 whole entry, looked up): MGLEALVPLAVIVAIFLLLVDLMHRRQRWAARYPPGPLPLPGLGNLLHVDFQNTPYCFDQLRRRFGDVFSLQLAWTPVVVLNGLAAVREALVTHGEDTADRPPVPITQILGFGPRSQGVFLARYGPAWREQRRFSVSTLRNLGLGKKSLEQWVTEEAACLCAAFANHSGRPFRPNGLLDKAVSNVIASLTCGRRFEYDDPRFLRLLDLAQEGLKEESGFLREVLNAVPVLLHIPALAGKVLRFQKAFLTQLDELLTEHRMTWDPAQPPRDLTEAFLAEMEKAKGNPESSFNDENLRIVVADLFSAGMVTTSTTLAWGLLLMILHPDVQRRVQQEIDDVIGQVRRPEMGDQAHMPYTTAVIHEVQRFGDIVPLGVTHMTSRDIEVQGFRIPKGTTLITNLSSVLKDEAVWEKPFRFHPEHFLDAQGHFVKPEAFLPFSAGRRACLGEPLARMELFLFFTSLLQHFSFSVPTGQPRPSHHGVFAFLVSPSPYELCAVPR
Cytochrome P450 2C9 (Homo sapiens), sequence (P11712 whole entry, looked up): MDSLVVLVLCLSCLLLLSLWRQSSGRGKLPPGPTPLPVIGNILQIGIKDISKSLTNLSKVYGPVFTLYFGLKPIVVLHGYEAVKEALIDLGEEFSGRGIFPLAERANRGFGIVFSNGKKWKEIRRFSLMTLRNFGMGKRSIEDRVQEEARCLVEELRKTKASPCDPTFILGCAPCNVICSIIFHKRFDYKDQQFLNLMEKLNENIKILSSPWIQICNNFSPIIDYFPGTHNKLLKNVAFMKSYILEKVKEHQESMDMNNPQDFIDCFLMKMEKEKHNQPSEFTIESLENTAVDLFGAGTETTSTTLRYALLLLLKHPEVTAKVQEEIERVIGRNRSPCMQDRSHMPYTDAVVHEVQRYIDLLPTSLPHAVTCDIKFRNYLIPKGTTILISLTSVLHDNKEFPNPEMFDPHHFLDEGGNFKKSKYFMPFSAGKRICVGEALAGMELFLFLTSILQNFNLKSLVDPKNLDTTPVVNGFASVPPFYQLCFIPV
Rap guanine nucleotide exchange factor 4 (Homo sapiens), sequence (Q8WZA2 whole entry, looked up): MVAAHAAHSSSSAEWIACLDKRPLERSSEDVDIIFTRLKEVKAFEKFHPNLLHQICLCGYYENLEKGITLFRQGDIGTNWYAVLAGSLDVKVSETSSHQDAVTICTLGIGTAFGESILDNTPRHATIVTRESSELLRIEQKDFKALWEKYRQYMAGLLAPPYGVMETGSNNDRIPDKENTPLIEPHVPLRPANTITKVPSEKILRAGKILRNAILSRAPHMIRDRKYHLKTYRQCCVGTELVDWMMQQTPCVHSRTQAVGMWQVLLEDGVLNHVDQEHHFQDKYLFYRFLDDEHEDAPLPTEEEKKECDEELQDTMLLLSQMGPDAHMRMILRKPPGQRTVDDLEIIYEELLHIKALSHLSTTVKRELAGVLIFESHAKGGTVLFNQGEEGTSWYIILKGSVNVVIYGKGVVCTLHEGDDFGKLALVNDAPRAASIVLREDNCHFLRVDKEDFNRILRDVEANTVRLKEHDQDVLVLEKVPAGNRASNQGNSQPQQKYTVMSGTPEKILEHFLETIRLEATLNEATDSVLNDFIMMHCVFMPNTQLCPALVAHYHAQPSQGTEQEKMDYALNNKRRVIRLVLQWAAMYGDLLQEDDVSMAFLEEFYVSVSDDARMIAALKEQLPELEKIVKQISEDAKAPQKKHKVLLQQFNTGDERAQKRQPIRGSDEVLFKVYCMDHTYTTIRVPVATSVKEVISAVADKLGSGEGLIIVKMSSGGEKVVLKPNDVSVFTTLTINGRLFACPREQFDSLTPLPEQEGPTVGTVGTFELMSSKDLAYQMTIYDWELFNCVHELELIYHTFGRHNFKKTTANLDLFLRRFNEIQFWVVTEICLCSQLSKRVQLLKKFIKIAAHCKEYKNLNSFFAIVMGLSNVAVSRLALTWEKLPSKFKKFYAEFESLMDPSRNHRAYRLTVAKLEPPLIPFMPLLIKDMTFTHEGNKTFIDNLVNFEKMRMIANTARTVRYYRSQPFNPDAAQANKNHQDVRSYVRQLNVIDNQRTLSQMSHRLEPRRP
Calcium and integrin-binding protein 1 (Homo sapiens), sequence (Q99828 whole entry, looked up): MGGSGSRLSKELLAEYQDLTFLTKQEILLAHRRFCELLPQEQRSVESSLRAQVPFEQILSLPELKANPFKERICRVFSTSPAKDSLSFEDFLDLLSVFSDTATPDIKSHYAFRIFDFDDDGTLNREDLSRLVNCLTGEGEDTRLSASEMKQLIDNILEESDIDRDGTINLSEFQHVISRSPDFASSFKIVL
Rap guanine nucleotide exchange factor 3 (Homo sapiens), sequence (O95398 whole entry, looked up): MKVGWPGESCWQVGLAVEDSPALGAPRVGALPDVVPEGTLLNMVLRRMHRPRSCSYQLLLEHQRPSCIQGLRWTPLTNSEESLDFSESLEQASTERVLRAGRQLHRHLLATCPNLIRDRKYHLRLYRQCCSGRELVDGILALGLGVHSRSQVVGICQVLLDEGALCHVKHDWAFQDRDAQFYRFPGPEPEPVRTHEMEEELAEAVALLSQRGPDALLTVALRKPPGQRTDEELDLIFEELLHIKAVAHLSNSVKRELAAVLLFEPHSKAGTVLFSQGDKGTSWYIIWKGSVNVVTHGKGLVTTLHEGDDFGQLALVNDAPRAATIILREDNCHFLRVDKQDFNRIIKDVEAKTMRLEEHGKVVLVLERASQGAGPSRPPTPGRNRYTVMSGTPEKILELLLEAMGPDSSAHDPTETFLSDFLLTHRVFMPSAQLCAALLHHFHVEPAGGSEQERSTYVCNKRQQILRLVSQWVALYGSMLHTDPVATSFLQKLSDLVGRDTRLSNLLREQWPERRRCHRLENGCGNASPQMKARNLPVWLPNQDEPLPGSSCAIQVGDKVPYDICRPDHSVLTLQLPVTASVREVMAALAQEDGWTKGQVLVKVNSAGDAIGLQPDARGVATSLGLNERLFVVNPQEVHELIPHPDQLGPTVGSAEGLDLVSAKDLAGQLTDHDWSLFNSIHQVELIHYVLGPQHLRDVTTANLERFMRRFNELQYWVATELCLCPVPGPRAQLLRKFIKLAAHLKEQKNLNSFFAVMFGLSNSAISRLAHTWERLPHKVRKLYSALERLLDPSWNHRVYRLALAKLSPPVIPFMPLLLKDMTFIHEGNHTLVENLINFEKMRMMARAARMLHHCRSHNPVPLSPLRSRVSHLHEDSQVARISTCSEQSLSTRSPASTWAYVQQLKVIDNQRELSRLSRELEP
Cytochrome P450 3A4 (Homo sapiens), sequence (P08684 whole entry, looked up): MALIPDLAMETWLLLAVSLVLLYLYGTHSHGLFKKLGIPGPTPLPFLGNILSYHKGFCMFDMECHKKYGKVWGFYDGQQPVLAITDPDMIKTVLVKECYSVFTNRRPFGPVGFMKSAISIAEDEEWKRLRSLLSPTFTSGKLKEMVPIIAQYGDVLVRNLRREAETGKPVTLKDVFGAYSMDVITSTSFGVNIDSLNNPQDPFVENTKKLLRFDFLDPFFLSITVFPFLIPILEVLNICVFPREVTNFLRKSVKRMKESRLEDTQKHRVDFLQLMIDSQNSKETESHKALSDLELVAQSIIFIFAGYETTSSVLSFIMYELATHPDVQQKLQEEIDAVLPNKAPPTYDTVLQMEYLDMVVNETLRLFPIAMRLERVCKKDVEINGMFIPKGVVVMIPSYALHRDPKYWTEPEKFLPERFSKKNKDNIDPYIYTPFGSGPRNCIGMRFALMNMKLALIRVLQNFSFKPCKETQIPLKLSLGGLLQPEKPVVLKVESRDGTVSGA

`C#C[C@]1(O)CC[C@H]2[C@@H]3CCc4cc(OC5CCCC5)ccc4[C@H]3CC[C@@]21C`: the Potency entry in experiment [1], in [2], in experiment [3], in [4] and in [6] was “inactive” throughout. In addition, the Potency in [5] was 8.71 µM (active).

Consider `COc1ccc(CCN2CCC(Nc3nc4ccccc4n3Cc3ccc(F)cc3)CC2)cc1`, for which the Potency result in [1], in [2], in experiment [3] and in experiment [5] was “inactive” throughout. Besides, the Potency was 6.17 µM (active) in [4], 7.5 µM (active) in [6] and 5.31 µM (active) in experiment [7].

Regarding `O=C1OCCN1/N=C/c1ccc([N+](=O)[O-])o1`, the Potency entry in experiment [1], in [2] and in experiment [8] was “inactive” throughout.

As for `CCOC(=O)[C@H](CCc1ccccc1)N[C@@H](C)C(=O)N1Cc2ccccc2C[C@H]1C(=O)O`, the Potency result in [1], in experiment [2], in [8] and in experiment [4] was “inactive” throughout. Moreover, the Potency in [5] is 6.92 µM (active) and inactive.

On to `O=C1[C@H]2CCCC[C@H]2C(=O)N1CCCCN1CCN(c2nsc3ccccc23)CC1`, for which the Potency result in [1], in experiment [2], in [8] and in experiment [5] was “inactive” each time. In addition, the Potency is 12.3 µM (active) in experiment [4], 21.1 µM (active) in [6] and 23.7 µM (active) in experiment [7].

`C#C[C@]1(O)CC[C@H]2[C@@H]3CCC4=CC(=O)CC[C@@H]4[C@H]3CC[C@@]21C`: the Potency result in experiment [1], in experiment [2] and in experiment [3] was “inactive” each time. Further, in [7], the Potency is 26.6 µM (active).

Consider `CCOC(=O)c1cccc(N)c1`, for which the Potency result in [1], in experiment [2], in [8], in [4], in experiment [5] and in experiment [6] was “inactive” in each case. In addition, the Potency result in experiment [7] is “inactive”.

Take `OC[C@H]1O[C@H](O[C@]2(CCl)O[C@H](CCl)[C@@H](O)[C@@H]2O)[C@H](O)[C@@H](O)[C@H]1Cl`: the Potency result in [1], in experiment [2], in experiment [8], in experiment [4], in experiment [5] and in [6] was “inactive” in each case. In addition, the Potency result in experiment [7] was “inactive”.

Regarding `OC(CCN1CCCCC1)(c1ccccc1)c1ccccc1`, the Potency entry in experiment [1], in [2], in [8], in experiment [5], in experiment [6] and in experiment [7] was “inactive” each time. Besides, in experiment [4], the Potency was 0.617 µM (active).

`CCCCCCCCCCCCCCNCCO`: the Potency result in experiment [1], in experiment [2], in experiment [8] and in [5] was “inactive” each time. Besides, the values for the Potency in [4], in experiment [6] and in experiment [7] were 6.17 µM (active), 7.5 µM (active) and 7.5 µM (active), respectively.

In the case of `COc1cc2c(cc1OC)C(C(C(=O)N(CCc1ccc(OC)c(OC)c1OC)CCc1ccc(OC)c(OC)c1OC)c1ccccc1)=NCC2` (stereo unspecified), the Potency entry in [1], in [2] and in experiment [8] was “inactive” throughout. The figures for the Potency in experiment [4] and in experiment [5] were 12.3 µM (active) and 4.36 µM (active), respectively.

In the case of `CCCCCCCCCCCCCCCCOP(=O)([O-])OCC[N+](C)(C)C`, the Potency result in experiment [1], in [2], in [3] and in [5] was “inactive” throughout. For the same compound, the Potency in experiment [6] is 10.6 µM (active); in experiment [7], 11.9 µM (active).

`COc1ccc(/C=C/C(=O)c2ccc(OC)cc2OC)cc1`: the Potency result in experiment [1], in [2], in [3] and in experiment [10] was “inactive” throughout. The Potency in experiment [5] is 4.36 µM (active); in [6], 11.9 µM (active); in [7] it was 10.6 µM (active); in experiment [11], 15.6 µM (active) and inactive. In addition, the compound was called inactive in experiment [9] and in experiment [12].

With `CC(=O)[C@H]1CC[C@H]2[C@@H]3C[C@H](C)C4=CC(=O)CC[C@]4(C)[C@H]3[C@@H](O)C[C@]12C`, the Potency entry in experiment [1], in experiment [2] and in experiment [3] was “inactive” throughout. Further, in experiment [5], the Potency is 0.86 µM (active).

Regarding `CNC(=O)CN(CCN(CCN(CC(=O)[O-])CC(=O)NC)CC(=O)[O-])CC(=O)[O-].O.[Gd+3]`, the Potency result in experiment [1], in experiment [2], in experiment [8], in experiment [4], in experiment [5] and in experiment [6] was “inactive” throughout. For the same compound, the Potency entry in experiment [7] is “inactive”. Further, the outcome in experiment [13] was inactive.

For the compound `NC(CS)C(=O)O` (stereo unspecified), the Potency entry in experiment [1], in experiment [2], in experiment [8], in experiment [4], in experiment [5] and in experiment [6] was “inactive” each time. The Potency result in [7] was “inactive”.

Consider `NC(=O)CC[C@@H]1NC(=O)[C@H](Cc2ccccc2)NC(=O)[C@H](Cc2ccc(O)cc2)NC(=O)CCSSC[C@@H](C(=O)N2CCC[C@H]2C(=O)N[C@@H](CCCN=C(N)N)C(=O)NCC(N)=O)NC(=O)[C@H](CC(N)=O)NC1=O`, for which the Potency entry in experiment [1], in experiment [2], in experiment [8], in experiment [4], in experiment [5] and in experiment [6] was “inactive” each time. Besides, the Potency entry in experiment [7] was “inactive”.

For `NC[C@H]1O[C@H](O[C@H]2[C@H](O)[C@@H](O[C@H]3O[C@H](CO)[C@@H](O)[C@H](N)[C@H]3O)[C@H](N)C[C@@H]2N)[C@H](N)[C@@H](O)[C@@H]1O`, the Potency entry in [1], in experiment [2], in [8], in experiment [4], in experiment [5] and in experiment [6] was “inactive” throughout. In experiment [7], the Potency entry was “inactive”.

With `C=C1C(=C/C=C2\CCC[C@]3(C)[C@@H]([C@H](C)/C=C/[C@@H](O)C4CC4)CC[C@@H]23)C[C@@H](O)C[C@@H]1O`, the Potency entry in experiment [1], in experiment [2] and in [3] was “inactive” each time. In addition, the Potency in experiment [4] is 24.5 µM (active); in experiment [6], 15 µM (active); in experiment [7], 16.8 µM (active).

For the compound `OCc1ccccc1O`, the Potency result in experiment [1], in experiment [2], in experiment [8], in experiment [4], in experiment [5] and in experiment [6] was “inactive” in each case. In [7], the Potency entry was “inactive”.

Consider `CC(C)(C(=O)c1cccnc1)c1cccnc1`, for which the Potency result in experiment [1], in experiment [2], in [8], in [4] and in [5] was “inactive” in each case.

Regarding `CC(Cc1ccccc1)(NC(=O)CN)c1ccccc1` (stereo unspecified), the Potency entry in experiment [1], in experiment [2], in [3], in experiment [6] and in experiment [7] was “inactive” each time.

As to `NC(=O)c1cc[n+](CC2=C(C(=O)[O-])N3C(=O)[C@@H](NC(=O)Cc4cccs4)[C@H]3SC2)cc1`, the Potency entry in [1], in [2], in experiment [8], in [4], in [5] and in [6] was “inactive” throughout. In addition, in [7], the Potency result was “inactive”.

In the case of `NCCCC[C@H](N[C@@H](CCc1ccccc1)C(=O)O)C(=O)N1CCC[C@H]1C(=O)O`, the Potency result in experiment [1], in experiment [2], in [8], in experiment [4], in experiment [5] and in [6] was “inactive” in each case. The Potency entry in experiment [7] was “inactive”.
